Experimental data taken from PubChem BioAssay (NCATS).
Records with an inconclusive call do not appear. Active and inactive are the calls of the source. Unless noted, the call rests on the fitted dose curve; in most records, active means well fitted curve in the direction sought with a large enough effect; inconclusive means small, poorly fitted or top-dose-only effect, or another doubt; inactive means no such curve, though single readings can be large; an effect the other way counts as inactive or inconclusive.

Tests used:
[1] = AP1 Signaling Pathway (AID 357; active means well fitted curve in either direction with a large enough effect, not every such curve was filed as active;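 further: ME-180 reporter cells stimulated with EGF at its EC50 level; on the % scale 0 is the no-effect control and ±100 the full control effect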); settings: ME-180 AP-1-bla reporter, EGF-induced, beta-lactamase ratio, 5 h; at 7.69 µM (top of the series) unless noted
Summary of the method: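 Read-out was the 460nm/530nm emission ratio (excitation 405nm) after CCF4 loading for 2.5 hours at room temperature. Cells carried an AP-1-driven beta-lactamase reporter, were stimulated with EC50 EGF plus compound for 5 hours, and AC50 values came from titrations.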

[2] = Stat Signaling Pathway (AID 446; active means well fitted curve in either direction with a large enough effect, not every such curve was filed as active;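 further: ME-180 cervical cancer cells given 40 pM IL-6 alongside compound; SIE-controlled beta-lactamase reporter measured as 460/530 nm FRET emission ratio; on the % scale 0 is the no-effect control and ±100 the full control effect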); settings: ME-180 (cervical carcinoma) SIE beta-lactamase reporter, IL-6 stimulated, 5 h; at 7.69 µM (top of the series) unless noted
Summary of the method: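 Overnight-plated ME-180 cells bearing a STAT Inducible Element beta-lactamase reporter; 5 h co-exposure to compound and 40 pM IL-6; values normalized to 300 pM IL-6 and 125 nM JAK inhibitor controls.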

[3] = molecular target: Glucocorticoid receptor (Homo sapiens) (UniProt P04150); test: GR-EFC Redistribution (AID 451; calls by dose curve; further: potency means the concentration at half of the fitted maximal effect); settings: CHO-K1 GR-EFC translocation, beta-gal luminescence, 2 h
Summary of the method: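 Translocation of GR-ED fusion to nuclear EA restores b-gal, read by luminescence after 1 h room-temperature detection. Engineered CHO-K1 biosensor cells, 1,000/well, exposed 2 h at 37 C to titrations up to 46 uM final.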

[4] = molecular target: Mitogen-activated protein kinase 10 (Mus musculus) (UniProt Q61831); test: JNK3 AlphaScreen Assay (AID 530; active means well fitted curve in either direction with a large enough effect, not every such curve was filed as active;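 further: kinase came from lysate of stimulated human HepG2 cells; signal reports phosphorylation of biotinylated GST-cJun 1-79 at Ser73 with 10 µM ATP; on the % scale 0 is the no-effect control and ±100 the full control effect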)
Summary of the method: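 qHTS titrations with 15 min compound pre-incubation before adding ATP (10 uM final). Read-out: AlphaScreen of Ser73-phosphorylated biotin-GST-cJun using HepG2 lysate JNK3 activated by IL-1β and TNFα.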

[5] = molecular target: 3',5'-cyclic-AMP phosphodiesterase 4B (Homo sapiens) (UniProt Q07343); test: qHTS Assay for Inhibitors of PDE-IV (AID 607; active means well fitted activation curve with a large enough effect in the main read-out, with a control signal flat, not every such curve was filed as active; further: % of control where 0% means no effect)
Summary of the method: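 Live HEK293 cells with a modified cyclic nucleotide-gated (CNG) channel report intracellular cAMP via membrane-potential dye fluorescence (ex 535/em 590 nm). Endogenous PDE-IV was targeted. Compounds were tested at up to 22.9 uM final; RO 20-1724 100 uM served as control.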

[6] = Primary qHTS for small molecule stabilizers of the endoplasmic reticulum resident proteome: Secreted ER Calcium Modulated Protein (SERCaMP) assay (AID 1508630); further: on the % scale 0 is the no-effect control and ±100 the full control effect
Summary of the method: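 The SH-SY5Y reporter protocol was run at 3 concentrations up to 38.3 uM (primary) or 11 concentrations (follow-up): 16 h compound, 100 nM thapsigargin for 4 h, then extracellular luciferase luminescence.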

[7] = molecular target: Cytochrome P450 1A2 (Homo sapiens) (UniProt P05177); test: p450-cyp1a2 (AID 410; calls by dose curve; further: potency means the concentration at half of the fitted maximal effect)
Summary of the method: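 O-Demethylation of luciferin 6' methyl ether by human CYP1A2 is monitored as luciferase luminescence. Substrate sits at Km (100uM); enzyme is 20nM. Values are scaled to 57 uM furafylline as maximal inhibition.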

[8] = NFAT Signaling Pathway (AID 444; active means well fitted curve in either direction with a large enough effect, not every such curve was filed as active); settings: Jurkat NFAT-bla M1, carbachol, beta-lactamase ratio, 5 h; at 7.69 µM (top of the series) unless noted
Summary of the method: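 Read-out: CCF4 FRET ratio (460 nm/530 nm) after 1 h RT dye loading, used for %activity and AC50 from titration series. Cells: Jurkat NFAT-β-lactamase/M1 line, treated with compound plus 1 uM carbachol for 5 h, 37 °C.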

[9] = molecular target: Glucocorticoid receptor (Homo sapiens) (UniProt P04150); test: GR-GFP Redistribution (AID 450;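 active means compounds whose dose series gives a full or clear partial fitted curve of increased nuclear translocation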; further: potency means the concentration at half of the fitted maximal effect); settings: U2OS GR-GFP nuclear translocation, laser cytometry, 2 h
[10] = molecular target: Cytochrome P450 3A4 (Homo sapiens) (UniProt P08684); test: qHTS Assay for Inhibitors and Substrates of Cytochrome P450 3A4 (AID 884); further: potency means the concentration at half of the fitted maximal effect; nearly all actives have a fitted effect of over 50% in size
Summary of the method: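 Luminescent readout of luciferin produced by CYP3A4 (20 nM) dealkylation of Luciferin-PPXE, 25 uM (its KM). NADPH-driven reaction ran 60 min at RT after 10 min compound preincubation; data scaled to 57 uM ketoconazole as 100% inhibition.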

[11] = molecular target: Cytochrome P450 3A4 (Homo sapiens) (UniProt P08684); test: qHTS Assay for Activators of Cytochrome P450 3A4 (AID 885); further: nearly all actives have a fitted effect of over 65% in size
Summary of the method: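 Using 20nM recombinant human CYP3A4 in potassium phosphate (200mM), substrate Luciferin-PPXE at 25uM, luminescent luciferin detection followed a 60-min RT NADPH reaction; data scaled to 57 uM ketoconazole.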

[12] = molecular target: Cytochrome P450 2C19 (Homo sapiens) (UniProt P33261); test: qHTS Assay for Inhibitors and Substrates of Cytochrome P450 2C19 (AID 899); further: potency means the concentration at half of the fitted maximal effect; nearly all actives have a fitted effect of over 60% in size
Summary of the method: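 Luminescence readout of luciferin formed from 10uM Luciferin-H EGE (KM level) by 5 nM CYP2C19 in 50mM KPO4. 60 min NADPH-driven reaction at 37C after 10 min compound preincubation; data scaled to 57uM ketoconazole inhibition.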

[13] = qHTS Assay for Lipid Storage Modulators (AID 1519; calls by dose curve); settings: Drosophila S3 cells, BODIPY lipid droplet/cell ratio, laser cytometry, cells loaded with oleic acid
Summary of the method: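 Cells seeded at 5,000 per well were treated with compounds over a concentration series and loaded with oleic acid (400 uM, as added). Lipid droplet fluorescence (488 nm excitation, 500-530 nm channel) was read by laser-scanning cytometry and normalized to 20 uM Triacsin C.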

[14] = molecular target: Dual specificity protein kinase CLK4 (Homo sapiens) (UniProt Q9HAZ1); test: qHTS Assay for Inhibitors of CDC-like Kinase 4 (Kinase-Glo Assay) (AID 1770); further: potency means the concentration at half of the fitted maximal effect; nearly all actives have a fitted effect of over 65% in size
Summary of the method: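 Readout: Kinase-Glo luminescence from ATP left after a 4.5 h room-temperature reaction of 25 nM Clk4 with 100 uM RS peptide and 1 uM ATP (final). Buffer: 25 mM Tris pH 7.5, 10 mM MgCl2.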

[15] = molecular target: Dual specificity protein kinase CLK4 (Homo sapiens) (UniProt Q9HAZ1); test: qHTS Assay for Inhibitors of CDC-like Kinase 4 (ADP-Glo Assay) (AID 1771); further: potency means the concentration at half of the fitted maximal effect; nearly all actives have a fitted effect of over 70% in size
Summary of the method: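 Compounds are pin-transferred onto substrate mix (100 uM RS peptide, 1 uM ATP), then 25 nM Clk4 is added. After 1 hr at room temperature, ADP-Glo reagent runs 45 min, detection reagent 30 min, then luminescence is read.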

[16] = molecular target: Ubiquitin carboxyl-terminal hydrolase 1 (Homo sapiens) (UniProt O94782); test: Inhibitors of USP1/UAF1: Pilot qHTS (AID 504865);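 further: rhodamine fluorescence freed from ubiquitin-rhodamine substrate followed over time; top concentration of the series differs between compounds; on the % scale 0 is the no-effect control and ±100 the full control effect; nearly all actives have a fitted effect of over 35% in size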
Summary of the method: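 1nM USP1/UAF1 + cpd, 15 min RT; start w/ Ub-Rho 150nM final; kinetic FL 480/540 nm, 6 reads q60 s. Buffer 50mM HEPES pH 7.8, 0.5mM EDTA, 1mM TCEP, 0.01% Tween-20, 0.1 mg/ml BSA.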

[17] = molecular target: Rap guanine nucleotide exchange factor 3 (Homo sapiens) (UniProt O95398); test: Confirmatory qHTS for antagonist of cAMP-regulated guanine nucleotide exchange factor 3 (EPAC1) (AID 1645880);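 further: plate controls were DMSO only for no effect and full effect of the ATA control for full effect; nearly all actives have a fitted effect of over 55% in size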
Summary of the method: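 Released BODIPY-GDP fluoresces less than Rap1-bound BODIPY-GDP; the signal is followed at 480/540 nm at 5-min intervals over 30 min, after 5 min at room temperature. Reactions contain 100 nM EPAC1, 250 nM RAP1B-BODIPY-GDP and 50 uM GDP; results are normalized to ATA and DMSO.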

[18] = molecular target: Rap guanine nucleotide exchange factor 3 (Homo sapiens) (UniProt O95398); test: Confirmatory qHTS for agonist of cAMP-regulated guanine nucleotide exchange factor 3 (EPAC1) (AID 1645881);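 further: EPAC1 catalysed release of BODIPY-GDP from Rap1B seen as fluorescence loss; 100% = effect of cAMP agonist control; nearly all actives have a fitted effect of over 75% in size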
[19] = molecular target: Rap guanine nucleotide exchange factor 4 (Homo sapiens) (UniProt Q8WZA2); test: Confirmatory qHTS for agonist of cAMP-regulated guanine nucleotide exchange factor 4 (EPAC2) (AID 1645884);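 further: nucleotide exchange releases bodipy-GDP from Rap1 and this lowers its fluorescence; on the % scale 0 is the no-effect control and ±100 the full control effect; nearly all actives have a fitted effect of over 65% in size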
[20] = molecular target: Rap guanine nucleotide exchange factor 4 (Homo sapiens) (UniProt Q8WZA2); test: Confirmatory qHTS for antagonist of cAMP-regulated guanine nucleotide exchange factor 4 (EPAC2) (AID 1645885); further: on the % scale 0 is the no-effect control and ±100 the full control effect; nearly all actives have a fitted effect of over 25% in size
[21] = molecular target: Dual specificity protein kinase CLK4 (Homo sapiens) (UniProt Q9HAZ1); test: qHTS Assay for Inhibitors of CDC-like Kinase 4 (ADP-FP Assay) (AID 1795); further: potency means the concentration at half of the fitted maximal effect; nearly all actives have a fitted effect of over 60% in size
Summary of the method: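 FP readout: Orange Transcreener ADP2 tracer (4 nM) plus ADP antibody, read after 30 min at room temperature. Kinase step: 6.25 nM Clk4, 100 uM RS peptide, 1 uM ATP, pH 7.5, 1 h.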

[22] = molecular target: Rap guanine nucleotide exchange factor 3 (Homo sapiens) (UniProt O95398); test: Counterscreen qHTS for antagonist of cAMP-regulated guanine nucleotide exchange factor 3 (EPAC1) (AID 1645888); further: % of control where 0% means no effect
Summary of the method: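 Rap1B-BODIPY-GDP 250 nM + GDP 50 uM; cpds 7-pt, final 9.74 nM–152 uM (activator mode) or from 7.32 nM upwards (inhibitor mode); RT; FI 480/540 nm at 5 and 30 min, then ± cAMP, reread.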

Chain of Dual specificity protein kinase CLK4 (Homo sapiens) (Q9HAZ1 whole entry, looked up): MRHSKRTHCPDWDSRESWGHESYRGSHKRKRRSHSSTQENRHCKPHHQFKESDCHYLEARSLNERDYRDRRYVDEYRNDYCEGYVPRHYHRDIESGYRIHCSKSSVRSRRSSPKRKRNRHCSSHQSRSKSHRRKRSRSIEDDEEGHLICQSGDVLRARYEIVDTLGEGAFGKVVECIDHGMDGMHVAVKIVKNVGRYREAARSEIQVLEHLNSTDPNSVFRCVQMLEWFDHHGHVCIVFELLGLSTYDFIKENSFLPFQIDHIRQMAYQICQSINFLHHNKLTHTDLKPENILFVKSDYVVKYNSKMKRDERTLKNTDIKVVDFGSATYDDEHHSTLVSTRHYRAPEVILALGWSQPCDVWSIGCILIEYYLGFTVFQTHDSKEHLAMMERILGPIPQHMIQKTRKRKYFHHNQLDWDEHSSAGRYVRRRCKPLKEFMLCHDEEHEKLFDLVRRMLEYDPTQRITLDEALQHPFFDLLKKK
Chain of Glucocorticoid receptor (Homo sapiens) (P04150 whole entry, looked up, the tested form may be a part): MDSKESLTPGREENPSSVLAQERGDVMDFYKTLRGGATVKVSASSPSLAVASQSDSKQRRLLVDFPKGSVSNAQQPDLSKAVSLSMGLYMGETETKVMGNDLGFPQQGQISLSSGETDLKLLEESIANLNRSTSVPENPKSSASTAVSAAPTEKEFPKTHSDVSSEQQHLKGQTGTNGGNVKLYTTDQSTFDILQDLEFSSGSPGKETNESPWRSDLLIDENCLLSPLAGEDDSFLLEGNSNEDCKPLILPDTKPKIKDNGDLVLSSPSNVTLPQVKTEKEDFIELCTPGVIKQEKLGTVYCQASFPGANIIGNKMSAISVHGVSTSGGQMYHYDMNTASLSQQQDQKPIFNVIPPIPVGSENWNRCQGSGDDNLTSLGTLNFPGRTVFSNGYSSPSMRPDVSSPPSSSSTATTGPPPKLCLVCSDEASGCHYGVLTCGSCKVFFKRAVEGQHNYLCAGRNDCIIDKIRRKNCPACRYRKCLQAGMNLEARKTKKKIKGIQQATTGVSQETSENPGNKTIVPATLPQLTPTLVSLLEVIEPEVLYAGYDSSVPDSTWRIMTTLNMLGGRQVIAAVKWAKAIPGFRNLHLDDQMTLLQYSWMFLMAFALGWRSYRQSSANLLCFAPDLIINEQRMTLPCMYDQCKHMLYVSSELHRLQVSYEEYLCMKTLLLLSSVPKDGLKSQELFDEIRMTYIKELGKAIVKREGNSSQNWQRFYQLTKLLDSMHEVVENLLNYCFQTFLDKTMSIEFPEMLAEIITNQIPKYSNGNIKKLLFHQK
Chain of Rap guanine nucleotide exchange factor 3 (Homo sapiens) (O95398 whole entry, looked up): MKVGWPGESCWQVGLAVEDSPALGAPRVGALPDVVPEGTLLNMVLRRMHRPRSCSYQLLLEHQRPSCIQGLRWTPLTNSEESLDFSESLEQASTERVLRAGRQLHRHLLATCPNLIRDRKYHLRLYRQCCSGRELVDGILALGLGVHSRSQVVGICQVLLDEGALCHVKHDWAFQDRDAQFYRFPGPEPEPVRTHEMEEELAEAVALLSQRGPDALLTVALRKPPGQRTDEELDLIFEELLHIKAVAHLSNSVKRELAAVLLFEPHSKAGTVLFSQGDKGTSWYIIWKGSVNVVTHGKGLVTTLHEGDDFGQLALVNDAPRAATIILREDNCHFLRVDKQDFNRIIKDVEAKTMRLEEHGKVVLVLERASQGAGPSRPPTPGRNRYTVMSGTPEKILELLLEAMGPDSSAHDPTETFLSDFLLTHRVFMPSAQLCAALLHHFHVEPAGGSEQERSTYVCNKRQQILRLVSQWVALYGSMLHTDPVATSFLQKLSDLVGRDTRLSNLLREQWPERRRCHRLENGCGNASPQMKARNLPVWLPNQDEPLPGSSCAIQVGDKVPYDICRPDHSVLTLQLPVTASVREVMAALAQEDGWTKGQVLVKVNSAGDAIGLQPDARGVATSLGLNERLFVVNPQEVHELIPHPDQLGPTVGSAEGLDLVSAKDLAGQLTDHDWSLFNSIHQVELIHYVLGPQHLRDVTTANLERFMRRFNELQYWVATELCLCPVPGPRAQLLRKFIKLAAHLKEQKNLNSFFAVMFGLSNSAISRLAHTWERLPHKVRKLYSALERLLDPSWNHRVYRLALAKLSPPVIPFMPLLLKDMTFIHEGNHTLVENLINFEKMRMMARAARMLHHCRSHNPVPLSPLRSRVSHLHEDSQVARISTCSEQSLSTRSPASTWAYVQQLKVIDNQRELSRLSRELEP
Chain of 3',5'-cyclic-AMP phosphodiesterase 4B (Homo sapiens) (Q07343 whole entry, looked up): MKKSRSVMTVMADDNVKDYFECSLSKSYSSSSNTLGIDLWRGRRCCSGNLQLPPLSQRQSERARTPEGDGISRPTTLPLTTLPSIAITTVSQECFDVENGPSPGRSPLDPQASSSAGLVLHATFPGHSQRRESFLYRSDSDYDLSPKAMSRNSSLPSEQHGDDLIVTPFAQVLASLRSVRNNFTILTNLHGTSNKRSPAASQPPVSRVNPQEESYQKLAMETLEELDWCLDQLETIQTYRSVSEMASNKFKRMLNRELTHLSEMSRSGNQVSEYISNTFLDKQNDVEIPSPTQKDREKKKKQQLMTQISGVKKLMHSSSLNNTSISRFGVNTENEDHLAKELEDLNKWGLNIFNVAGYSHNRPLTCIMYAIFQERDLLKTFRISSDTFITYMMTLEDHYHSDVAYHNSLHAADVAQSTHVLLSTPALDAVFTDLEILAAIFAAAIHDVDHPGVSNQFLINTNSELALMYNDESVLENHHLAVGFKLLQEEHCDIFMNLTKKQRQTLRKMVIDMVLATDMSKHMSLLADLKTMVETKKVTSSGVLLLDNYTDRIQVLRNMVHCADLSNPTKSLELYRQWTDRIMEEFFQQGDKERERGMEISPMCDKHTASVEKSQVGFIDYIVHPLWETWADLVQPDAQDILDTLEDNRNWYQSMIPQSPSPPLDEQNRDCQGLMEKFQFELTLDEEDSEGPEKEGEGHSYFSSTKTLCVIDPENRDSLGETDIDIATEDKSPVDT
Chain of Cytochrome P450 3A4 (Homo sapiens) (P08684 whole entry, looked up): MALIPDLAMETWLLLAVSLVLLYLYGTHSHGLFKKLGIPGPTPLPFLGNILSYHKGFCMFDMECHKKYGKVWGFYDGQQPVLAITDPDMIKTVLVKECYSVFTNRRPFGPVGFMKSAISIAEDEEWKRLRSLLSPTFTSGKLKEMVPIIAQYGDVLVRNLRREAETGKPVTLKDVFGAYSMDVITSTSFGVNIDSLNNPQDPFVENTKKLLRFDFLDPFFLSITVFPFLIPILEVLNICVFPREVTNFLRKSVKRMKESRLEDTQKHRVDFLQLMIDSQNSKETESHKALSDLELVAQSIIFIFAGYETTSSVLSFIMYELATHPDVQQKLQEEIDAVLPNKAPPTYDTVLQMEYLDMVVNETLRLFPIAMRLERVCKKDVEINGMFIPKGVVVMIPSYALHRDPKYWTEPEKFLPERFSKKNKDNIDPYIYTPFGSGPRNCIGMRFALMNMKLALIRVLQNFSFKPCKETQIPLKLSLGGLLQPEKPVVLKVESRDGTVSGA
Chain of Rap guanine nucleotide exchange factor 4 (Homo sapiens) (Q8WZA2 whole entry, looked up): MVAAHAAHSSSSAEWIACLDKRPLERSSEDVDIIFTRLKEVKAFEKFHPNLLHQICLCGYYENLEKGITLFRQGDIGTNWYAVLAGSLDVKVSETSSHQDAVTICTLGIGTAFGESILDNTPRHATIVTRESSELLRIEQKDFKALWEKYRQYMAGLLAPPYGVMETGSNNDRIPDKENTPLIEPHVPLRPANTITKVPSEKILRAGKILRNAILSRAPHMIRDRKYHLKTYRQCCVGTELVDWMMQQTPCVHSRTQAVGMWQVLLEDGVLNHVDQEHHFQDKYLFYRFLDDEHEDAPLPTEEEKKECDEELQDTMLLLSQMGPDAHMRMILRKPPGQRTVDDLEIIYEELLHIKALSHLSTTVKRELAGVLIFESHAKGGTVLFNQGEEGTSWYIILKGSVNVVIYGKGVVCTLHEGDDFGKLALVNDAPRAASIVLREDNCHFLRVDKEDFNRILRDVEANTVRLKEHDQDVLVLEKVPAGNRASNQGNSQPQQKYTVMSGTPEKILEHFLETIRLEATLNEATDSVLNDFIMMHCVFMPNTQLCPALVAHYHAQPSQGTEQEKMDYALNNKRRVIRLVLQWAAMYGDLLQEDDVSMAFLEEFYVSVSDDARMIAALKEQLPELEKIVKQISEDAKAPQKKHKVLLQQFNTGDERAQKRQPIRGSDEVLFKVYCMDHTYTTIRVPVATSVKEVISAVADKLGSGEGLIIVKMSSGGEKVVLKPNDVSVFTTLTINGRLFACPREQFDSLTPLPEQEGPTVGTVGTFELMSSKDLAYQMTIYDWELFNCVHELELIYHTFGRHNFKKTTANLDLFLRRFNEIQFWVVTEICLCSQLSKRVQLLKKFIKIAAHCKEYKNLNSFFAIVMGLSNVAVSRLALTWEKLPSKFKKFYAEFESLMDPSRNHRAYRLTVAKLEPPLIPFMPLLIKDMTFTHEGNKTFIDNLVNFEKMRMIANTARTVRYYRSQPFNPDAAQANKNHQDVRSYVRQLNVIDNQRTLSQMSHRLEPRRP
Chain of Cytochrome P450 2C19 (Homo sapiens) (P33261 whole entry, looked up): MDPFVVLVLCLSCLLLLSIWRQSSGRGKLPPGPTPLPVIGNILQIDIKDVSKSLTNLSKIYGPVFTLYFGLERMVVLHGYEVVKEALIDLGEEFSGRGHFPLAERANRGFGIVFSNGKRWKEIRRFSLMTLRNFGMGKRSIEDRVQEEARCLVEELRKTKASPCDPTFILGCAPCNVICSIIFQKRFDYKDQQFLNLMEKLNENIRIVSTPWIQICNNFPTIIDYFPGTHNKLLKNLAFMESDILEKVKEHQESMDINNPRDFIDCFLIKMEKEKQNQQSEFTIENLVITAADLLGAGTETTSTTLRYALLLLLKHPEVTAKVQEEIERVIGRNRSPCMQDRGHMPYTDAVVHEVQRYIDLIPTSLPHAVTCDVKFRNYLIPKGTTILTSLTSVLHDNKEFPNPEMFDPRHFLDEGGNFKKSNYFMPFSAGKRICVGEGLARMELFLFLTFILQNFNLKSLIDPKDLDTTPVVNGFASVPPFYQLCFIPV

O=C(c1ccncc1)N1CCC[C@@]2(CCN(Cc3cc(C(F)(F)F)cc(C(F)(F)F)c3)C2)C1
inactive: activity change, negative = inhibition [1] 8.67% | activity, negative = inhibition [2] -0.599% | Potency [3] > 46 µM | Potency [4] | Potency [5] | outcome [6]

COc1cccc(-c2cc(NCCc3c[nH]c4ccc(OC)cc34)ncn2)c1
8.88%: max response ([13]; measured here: cell count channel max response)
active: Potency [7] 0.794 µM | Potency [10] 7.94 µM | Potency [12] 0.501 µM | Potency [14] 4.47 µM | Potency [15] 12.6 µM
13.2%: max response ([13]; measured here: lipid channel max response)
inactive: activity change, negative = inhibition [1] -7.38% | activity change, negative = inhibition [8] -9.49% | activity, negative = inhibition [2] -5.09% | Potency [9] > 46 µM | Potency [3] > 46 µM | Potency [5] | Potency [11] | activity change, negative = inhibition ([13]; at 57.5 µM (top of the series)) 7.02% | Potency [16] | Potency [17] | Potency [18] | Potency [19] | Potency [20]

Nc1nc2n[nH]nc2c(=O)[nH]1
inactive: activity change, negative = inhibition ([13]; at 25.7 µM (top of the series)) -1.04%

Cc1ccccc1-c1ccc2ncnc(N(C)Cc3ccco3)c2c1
active: Potency [14] 14.1 µM | Potency [15] 14.1 µM | Potency [21] 12.6 µM

COc1c(-c2ccc(O)c(O)c2)oc2cc(O)cc(O)c2c1=O
inactive: outcome [22]
